# Experimental data: PubChem BioAssay (Tox21)
# Several values for one entry are separate records, joined by “and”; a condition that tells them apart may be missing. Equal values may be shown once. Inconclusive results are not listed. Where a call stands in place of a potency, no number is given. More than one record can exist for a structure, and the calls need not agree. Activity calls are given as the source filed them. Unless noted, the call rests on the fitted dose curve; in most records, active means well fitted curve in the direction sought with a large enough effect in the repeat runs; inconclusive means weak or mixed curves; inactive means no such curve, though single readings can be large; an effect the other way counts as inactive or inconclusive.
# How the values were obtained:
# [1] = qHTS assay to identify small molecule antagonists of the sonic hedgehog signaling (Shh) pathway (AID 1259369; calls by dose curve; further: nearly all actives have a fitted effect of over 45% in size; further: potency means the concentration at half of the fitted maximal effect)
# Method in brief: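 For antagonist detection, the reporter line received test compounds together with conditioned medium, incubated 24hr at 37 C, 5% CO2, then luminescence was recorded following 30min room-temperature luciferase reagent incubation.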
# [2] = biological target: Estrogen receptor beta (Homo sapiens) (UniProt Q92731); assay: qHTS assay to identify small molecule agonists of the estrogen receptor beta (ER-beta) signaling pathway (AID 1259377; active means well fitted activation curve with a large enough effect in the signal ratio in the repeat runs, not every such curve was filed as active; the % refers to the signal ratio)
# Sequence of Estrogen receptor beta (Homo sapiens) (Q92731 whole entry, looked up): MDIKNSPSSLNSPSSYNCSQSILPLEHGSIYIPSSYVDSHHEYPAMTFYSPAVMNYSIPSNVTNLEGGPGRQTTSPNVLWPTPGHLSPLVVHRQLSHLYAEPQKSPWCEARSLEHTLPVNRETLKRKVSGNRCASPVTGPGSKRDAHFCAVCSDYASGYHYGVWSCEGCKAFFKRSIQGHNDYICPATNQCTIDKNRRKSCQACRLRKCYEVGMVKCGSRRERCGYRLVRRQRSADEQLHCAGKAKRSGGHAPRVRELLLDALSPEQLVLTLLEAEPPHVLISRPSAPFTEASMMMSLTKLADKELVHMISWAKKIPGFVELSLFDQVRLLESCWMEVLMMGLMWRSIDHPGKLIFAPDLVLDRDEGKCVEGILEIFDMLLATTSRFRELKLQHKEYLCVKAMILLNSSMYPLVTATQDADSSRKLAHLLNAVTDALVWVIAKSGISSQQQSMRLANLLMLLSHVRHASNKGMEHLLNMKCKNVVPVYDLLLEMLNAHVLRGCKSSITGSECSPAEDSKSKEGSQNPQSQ
# Method in brief: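 In HEK293T cells bearing a UAS-beta-lactamase reporter under ER-beta control, DMSO-delivered compounds were incubated for 16 hr at 37C. Activity was detected as fluorescence 2 hours after LiveBLAzer B/G FRET substrate addition.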
# [3] = qHTS assay to identify small molecule agonists of the androgen receptor (AR) signaling pathway in the presence of an antagonist - cell viability counter screen (AID 1259379);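 further: MDA-kb2 human breast cancer cells carrying an MMTV luciferase reporter; series mostly up to about 92 µM; nearly all actives have a fitted effect of over 25% in size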
# Method in brief: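 Seed MDA-kb2 at 3,000 cells/well; incubate 5 hr, 37C, 0% CO2. Add nilutamide to 3.0uM final, then pin compounds at 15 concentrations. Incubate 16 hr. Add CellTiter-Fluor at 15 hr, read fluorescence after 1 hr.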
# [4] = qHTS assay to identify small molecule agonists of the estrogen receptor beta (ER-beta) signaling pathway - cell viability counter screen (AID 1259380); further: nearly all actives have a fitted effect of over 30% in size
# Method in brief: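 CellTiter-Glo read, 30 min RT, same wells as bla assay; cells ER-beta-UAS-bla HEK293T; 16 hr compound, 37C; medium 2% charcoal-stripped FBS.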
# [5] = qHTS assay to identify small molecule antagonists of the estrogen receptor beta (ER-beta) signaling pathway - cell viability counter screen (AID 1259382); further: series mostly up to about 92 µM; nearly all actives have a fitted effect of over 55% in size
# Method in brief: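 In this multiplexed counter screen, cells were seeded at 2,000 per well in medium with 2% charcoal-stripped FBS and incubated 6 hr before compound and 1nM final E2 were added. Sixteen hours later, ATP-based luminescence reported viability.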
# [6] = biological target: Estrogen receptor (Homo sapiens) (UniProt P03372); assay: qHTS assay to identify small molecule agonists of the estrogen receptor alpha (ER-alpha) signaling pathway in the presence of an antagonist (AID 1259383; calls by dose curve; further: nearly all actives have a fitted effect of over 15% in size; further: potency means the concentration at half of the fitted maximal effect; on activation: top concentration of the series differs between compounds)
# Sequence of Estrogen receptor (Homo sapiens) (P03372 whole entry, looked up): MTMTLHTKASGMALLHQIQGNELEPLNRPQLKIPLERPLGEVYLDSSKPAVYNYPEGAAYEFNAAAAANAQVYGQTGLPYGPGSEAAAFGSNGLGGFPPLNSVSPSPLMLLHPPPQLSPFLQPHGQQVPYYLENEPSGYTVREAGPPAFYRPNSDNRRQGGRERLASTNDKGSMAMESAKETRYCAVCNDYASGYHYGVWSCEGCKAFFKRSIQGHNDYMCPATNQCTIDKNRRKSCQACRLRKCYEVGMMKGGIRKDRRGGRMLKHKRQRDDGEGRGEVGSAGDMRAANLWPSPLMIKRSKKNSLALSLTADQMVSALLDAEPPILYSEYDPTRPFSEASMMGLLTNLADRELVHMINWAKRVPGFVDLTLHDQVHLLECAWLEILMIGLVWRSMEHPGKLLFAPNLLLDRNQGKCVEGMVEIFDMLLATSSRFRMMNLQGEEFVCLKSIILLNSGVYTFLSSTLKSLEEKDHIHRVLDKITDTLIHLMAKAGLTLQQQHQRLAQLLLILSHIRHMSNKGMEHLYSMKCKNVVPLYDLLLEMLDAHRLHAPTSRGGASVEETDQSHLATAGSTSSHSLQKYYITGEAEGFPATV
# Method in brief: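 Stably transfected VM7Luc4E2 reporter cells, kept 5 days in charcoal-stripped serum, received ICI-182,780 at 10.0nM final before compound addition. Following 22hr incubation at 37C and 5% CO2, luciferase signal was read by luminescence.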
# [7] = qHTS assay to identify small molecule agonists or antagonists of the thyroid stimulating hormone receptor (TSHR) signaling pathway - wild type cell line counter screen (AID 1259384; calls by dose curve)
# Method in brief: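 Wild-type Hek293 cells, 800/well, 18 h at 37C, then compound with Ro20-1724 for 30 min RT. cAMP by HTRF (cAMP-d2/anti-cAMP cryptate), 1 h RT, fluorescence read. 15 concentrations, triplicates.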
# [8] = biological target: Thyrotropin receptor (Homo sapiens) (UniProt P16473); assay: qHTS assay to identify small molecule antagonists of the thyroid stimulating hormone receptor (TSHR) signaling pathway (AID 1259385; calls by dose curve; further: nearly all actives have a fitted effect of over 20% in size)
# Sequence of Thyrotropin receptor (Homo sapiens) (P16473 whole entry, looked up): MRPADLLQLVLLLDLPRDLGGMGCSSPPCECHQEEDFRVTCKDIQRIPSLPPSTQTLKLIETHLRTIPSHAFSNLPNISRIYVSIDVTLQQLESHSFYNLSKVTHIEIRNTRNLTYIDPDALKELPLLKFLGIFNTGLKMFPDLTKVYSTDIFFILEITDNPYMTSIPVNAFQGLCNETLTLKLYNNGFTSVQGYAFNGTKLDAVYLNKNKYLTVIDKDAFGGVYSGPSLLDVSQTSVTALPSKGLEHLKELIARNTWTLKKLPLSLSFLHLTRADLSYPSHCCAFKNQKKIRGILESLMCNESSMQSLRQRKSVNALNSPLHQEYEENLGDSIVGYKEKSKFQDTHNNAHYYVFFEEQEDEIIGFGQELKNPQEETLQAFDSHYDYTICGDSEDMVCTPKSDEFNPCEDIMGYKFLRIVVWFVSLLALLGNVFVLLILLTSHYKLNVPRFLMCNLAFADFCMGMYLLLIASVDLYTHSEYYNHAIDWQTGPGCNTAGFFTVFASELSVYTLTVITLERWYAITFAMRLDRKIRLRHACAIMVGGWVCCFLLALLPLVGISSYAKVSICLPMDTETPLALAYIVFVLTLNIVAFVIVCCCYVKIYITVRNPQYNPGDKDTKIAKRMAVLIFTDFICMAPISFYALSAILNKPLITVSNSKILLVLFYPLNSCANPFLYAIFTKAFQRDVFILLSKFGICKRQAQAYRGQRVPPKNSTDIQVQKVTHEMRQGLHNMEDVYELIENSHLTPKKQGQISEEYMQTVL
# Method in brief: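 TSHR-HEK293 cells (800/well) plated 18 h, then compounds with Ro20-1724 and TSH at 1.5 ng/mL final, 30 min at room temperature. cAMP quantified by HTRF (cAMP-d2/anti-cAMP-cryptate, 1 h); 15 concentrations in triplicate.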
# [9] = qHTS assay to identify small molecule agonists of the estrogen receptor alpha (ER-alpha) signaling pathway in the presence of an antagonist - cell viability counter screen (AID 1259386);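 further: series mostly up to about 92 µM; cells exposed to compounds for 22 h at 37 °C before the viability read; nearly all actives have a fitted effect of over 30% in size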
# Method in brief: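 Viability counter screen using VM7Luc4E2 (full-length ER-alpha, four ERE-luciferase). The cells were treated with compounds alongside ICI-182,780 10.0nM for 22hr, and live-cell protease fluorescence was quantified with CellTiter-Fluor.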
# [10] = biological target: Progesterone receptor (Homo sapiens) (UniProt P06401); assay: qHTS assay to identify small molecule agonists of the progesterone receptor (PR) signaling pathway (AID 1346784; calls by dose curve; further: nearly all actives have a fitted effect of over 30% in size)
# Sequence of Progesterone receptor (Homo sapiens) (P06401 whole entry, looked up): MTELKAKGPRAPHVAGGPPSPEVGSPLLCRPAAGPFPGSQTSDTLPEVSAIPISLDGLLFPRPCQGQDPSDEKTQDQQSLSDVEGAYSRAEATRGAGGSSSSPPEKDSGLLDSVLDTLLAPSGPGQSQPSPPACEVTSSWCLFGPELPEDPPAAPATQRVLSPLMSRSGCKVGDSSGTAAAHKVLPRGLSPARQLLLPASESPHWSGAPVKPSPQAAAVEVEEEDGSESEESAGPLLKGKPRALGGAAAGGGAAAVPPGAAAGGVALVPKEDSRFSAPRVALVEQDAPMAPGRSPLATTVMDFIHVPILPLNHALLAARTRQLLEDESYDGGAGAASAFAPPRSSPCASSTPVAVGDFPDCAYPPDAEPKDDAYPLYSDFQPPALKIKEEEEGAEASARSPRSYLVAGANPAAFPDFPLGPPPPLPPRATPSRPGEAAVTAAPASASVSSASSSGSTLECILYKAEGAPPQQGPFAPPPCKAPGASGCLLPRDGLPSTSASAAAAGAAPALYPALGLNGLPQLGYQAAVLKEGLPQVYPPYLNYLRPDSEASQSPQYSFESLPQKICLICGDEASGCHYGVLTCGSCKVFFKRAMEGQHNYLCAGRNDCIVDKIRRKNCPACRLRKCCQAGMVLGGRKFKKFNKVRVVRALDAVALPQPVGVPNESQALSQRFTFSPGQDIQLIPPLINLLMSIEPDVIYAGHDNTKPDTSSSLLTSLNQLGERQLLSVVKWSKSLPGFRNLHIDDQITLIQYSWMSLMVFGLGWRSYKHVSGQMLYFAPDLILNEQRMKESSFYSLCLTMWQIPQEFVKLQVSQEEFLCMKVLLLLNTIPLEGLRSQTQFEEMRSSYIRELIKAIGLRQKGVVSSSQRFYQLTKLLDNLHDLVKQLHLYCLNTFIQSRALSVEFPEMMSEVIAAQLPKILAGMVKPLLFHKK
# Method in brief: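 Using charcoal-stripped serum (2%) to limit endogenous steroids, PR-UAS-bla HEK 293T cells received compounds for 16 hr at 37C after 6 hr plating; beta-lactamase FRET fluorescence was recorded following 2 hr substrate loading at room temperature.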
# [11] = biological target: Progesterone receptor (Homo sapiens) (UniProt P06401); assay: qHTS assay to identify small molecule antagonists of the progesterone receptor (PR) signaling pathway (AID 1346795; active means well fitted inhibition curve with a large enough effect in the signal ratio in the repeat runs, not every such curve was filed as active; the % refers to the signal ratio; further: potency means the concentration at half of the fitted maximal effect)
# Method in brief: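 Inhibition of R5020-induced (1 nM final) beta-lactamase reporter signal in PR-UAS-bla HEK293T cells was scored by FRET fluorescence after overnight (16 hr) compound treatment.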
# [12] = qHTS assay to identify small molecule antagonists of the progesterone receptor (PR) signaling pathway - cell viability counter screen (AID 1346798); further: series mostly up to about 92 µM; nearly all actives have a fitted effect of over 50% in size
# Method in brief: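 ATP content as viability readout: CellTiter-Glo luminescence, 30 min room temperature, in PR-UAS-bla HEK293T cells after 16 hr compound/R5020 treatment at 37C and 5% CO2.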
# [13] = qHTS assay to identify small molecule agonists of the progesterone receptor (PR) signaling pathway - cell viability counter screen (AID 1346799; calls by dose curve; further: nearly all actives have a fitted effect of over 45% in size)
# Method in brief: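 Cytotoxicity in PR-bla HEK293T cells: 16 h compound, 37C; CellTiter-Glo added post-FRET read; luminescence after 30 min RT.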
# [14] = qHTS assay to identify small molecule antagonists of the TGF-beta/Smad signaling pathway - cell viability counter screen (AID 1346824); further: nearly all actives have a fitted effect of over 50% in size
# Method in brief: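 SBE-bla HEK 293T cells, incubated overnight, then compound plus 0.25 ng/mL TGF-beta1 (stock added) for 5 hr at 37 C. Viability was read in the same wells by CellTiter-Glo luminescence after 30 min at room temperature.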
# [15] = qHTS assay to identify small molecule agonists of the TGF-beta/Smad signaling pathway - cell viability counter screen (AID 1346829); further: top concentration of the series differs between compounds; nearly all actives have a fitted effect of over 45% in size
# Method in brief: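 In parallel with the Smad reporter read, viability of HEK 293T cells stably carrying SBE-bla is quantified by ATP luminescence following 5 hr compound treatment.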
# [16] = qHTS assay to identify small molecule agonists of the TGF-beta/Smad signaling pathway (AID 1346859; active means well fitted activation curve with a large enough effect in the signal ratio in the repeat runs, not every such curve was filed as active; the % refers to the signal ratio; further: series mostly up to about 77 µM)
# Method in brief: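 Stable Smad binding element-beta-lactamase HEK 293T cells; 5 hr compound exposure at 37 C under 5% CO2; 2 hr room-temperature substrate step; fluorescence excited at 405 nm, collected at 460 nm and 530 nm.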
# [17] = biological target: Thyrotropin-releasing hormone receptor (Homo sapiens) (UniProt P34981); assay: qHTS assay to identify small molecule antagonists of the thyrotropin-releasing hormone receptor (TRHR) signaling pathway (AID 1346877; active means well fitted inhibition curve with a large enough effect in the repeat runs, not every such curve was filed as active; further: series mostly up to about 51 µM)
# Sequence of Thyrotropin-releasing hormone receptor (Homo sapiens) (P34981 whole entry, looked up): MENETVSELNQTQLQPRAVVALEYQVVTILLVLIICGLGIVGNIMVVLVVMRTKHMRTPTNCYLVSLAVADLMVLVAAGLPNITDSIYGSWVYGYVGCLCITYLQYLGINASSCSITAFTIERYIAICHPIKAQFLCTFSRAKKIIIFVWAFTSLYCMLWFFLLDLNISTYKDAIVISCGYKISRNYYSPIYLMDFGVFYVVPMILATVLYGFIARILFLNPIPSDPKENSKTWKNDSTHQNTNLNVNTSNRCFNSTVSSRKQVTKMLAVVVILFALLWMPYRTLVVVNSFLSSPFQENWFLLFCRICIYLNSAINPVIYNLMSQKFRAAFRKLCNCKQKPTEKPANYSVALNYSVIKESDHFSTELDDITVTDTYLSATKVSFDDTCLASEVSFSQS
# Method in brief: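 Following an 18 h incubation at 37 °C and a 2 h calcium dye load, TRHR-HEK293 cells were exposed to compound (5 min, room temperature) and challenged with TRH, 1 nM final.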
# [18] = biological target: Thyrotropin-releasing hormone receptor (Homo sapiens) (UniProt P34981); assay: qHTS assay to identify small molecule agonists of the thyrotropin-releasing hormone receptor (TRHR) signaling pathway (AID 1346891; calls by dose curve;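 further: HEK293 cells expressing TRHR with calcium dye readout; series mostly up to about 58 µM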)
# Method in brief: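 In 1536-format, 1500 TRHR-Hek293 cells per well grew 18 h, took up calcium dye for 2 h at 37 °C, received compound, and were read kinetically; 15-point titrations, triplicates.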
# [19] = biological target: Estrogen receptor beta (Homo sapiens) (UniProt Q92731); assay: qHTS assay to identify small molecule antagonists of the estrogen receptor beta (ER-beta) signaling pathway (AID 1259378; active means well fitted inhibition curve with a large enough effect in the signal ratio in the repeat runs, not every such curve was filed as active; the % refers to the signal ratio)
# Method in brief: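 ER-beta-UAS-bla HEK293T cells in 2% charcoal-stripped FBS medium treated with compound plus 1nM final 17-beta-estradiol for 16 hr at 37C. Beta-lactamase reporter read by FRET substrate fluorescence after 2 hours at room temperature.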
# [20] = biological target: Androgen receptor (Homo sapiens) (UniProt P10275); assay: qHTS assay to identify small molecule agonists of the androgen receptor (AR) signaling pathway in the presence of an antagonist (AID 1259381; calls by dose curve; further: nearly all actives have a fitted effect of over 15% in size; further: potency means the concentration at half of the fitted maximal effect)
# Sequence of Androgen receptor (Homo sapiens) (P10275 whole entry, looked up): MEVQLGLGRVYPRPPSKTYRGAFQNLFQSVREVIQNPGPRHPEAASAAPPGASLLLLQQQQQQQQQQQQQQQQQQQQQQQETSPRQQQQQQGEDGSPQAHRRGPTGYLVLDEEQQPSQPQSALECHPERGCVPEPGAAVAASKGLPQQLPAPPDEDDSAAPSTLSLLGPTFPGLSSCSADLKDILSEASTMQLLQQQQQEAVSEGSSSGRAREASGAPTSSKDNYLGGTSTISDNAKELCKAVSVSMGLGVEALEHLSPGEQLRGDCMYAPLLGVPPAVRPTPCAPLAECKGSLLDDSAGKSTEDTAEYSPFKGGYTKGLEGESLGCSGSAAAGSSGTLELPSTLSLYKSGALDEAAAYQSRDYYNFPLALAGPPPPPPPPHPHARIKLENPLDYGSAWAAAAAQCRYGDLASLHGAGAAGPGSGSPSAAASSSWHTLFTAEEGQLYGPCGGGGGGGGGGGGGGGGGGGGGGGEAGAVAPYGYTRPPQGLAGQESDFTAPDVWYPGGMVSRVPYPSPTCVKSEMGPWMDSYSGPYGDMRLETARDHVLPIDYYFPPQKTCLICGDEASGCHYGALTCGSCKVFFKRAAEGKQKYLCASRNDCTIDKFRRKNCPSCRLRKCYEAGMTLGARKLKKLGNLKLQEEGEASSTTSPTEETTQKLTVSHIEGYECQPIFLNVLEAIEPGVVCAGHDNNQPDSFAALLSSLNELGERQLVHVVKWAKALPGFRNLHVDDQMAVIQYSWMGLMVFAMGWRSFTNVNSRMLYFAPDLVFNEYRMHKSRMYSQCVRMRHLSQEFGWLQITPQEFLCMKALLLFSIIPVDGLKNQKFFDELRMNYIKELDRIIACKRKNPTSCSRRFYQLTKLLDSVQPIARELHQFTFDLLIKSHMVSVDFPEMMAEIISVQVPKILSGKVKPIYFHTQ
# Method in brief: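 Test compounds at 15 concentrations were incubated for 16hr with MDA-kb2 reporter cells in presence of 3.0uM nilutamide (final). Signal: ONE-Glo luciferase luminescence.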
SMILES,Potency [1],outcome [2],Potency [3],Potency [4],Potency [5],Potency [6],outcome [7],Potency [8],Potency [9],Potency [10],Potency [11],Potency [12],Potency [13],Potency [14],outcome [15],outcome [16],outcome [17],outcome [18],outcome [19],Potency [20]
OCCCC1CCCCC1,inactive,inactive,inactive,inactive,inactive,inactive,inactive,inactive,inactive,inactive,inactive,inactive,inactive,inactive,inactive,inactive,inactive,inactive,,
O=c1[nH]c(=O)n([C@H]2C[C@H](O)[C@@H](CO)O2)cc1I,inactive,inactive,inactive,inactive,inactive,,inactive,inactive,inactive,,inactive,inactive,,inactive,inactive,inactive,,,inactive,
O=C(CCCN1CCN(c2ccccn2)CC1)c1ccc(F)cc1,inactive,inactive,inactive,,inactive,,inactive,,inactive,inactive,inactive,inactive,inactive,inactive,,inactive,inactive,inactive,inactive,
CS(=O)(=O)O,inactive,inactive,inactive,,inactive,inactive,inactive,inactive,inactive,inactive,inactive,,inactive,inactive,inactive,inactive,inactive,inactive,inactive,inactive
COc1ccccc1OCC(O)CN1CCN(CC(=O)Nc2c(C)cccc2C)CC1 (stereo not drawn),inactive,inactive,inactive,,inactive,inactive,inactive,inactive,inactive,inactive,inactive,inactive,inactive,inactive,,inactive,inactive,inactive,inactive,
C/C=C(\C)C#N,inactive,,inactive,inactive,inactive,inactive,inactive,inactive,inactive,inactive,inactive,inactive,inactive,inactive,,inactive,inactive,inactive,inactive,
COC(=O)c1c(Cl)c(Cl)c(C(=O)OC)c(Cl)c1Cl,inactive,inactive,inactive,,inactive,inactive,inactive,inactive,inactive,inactive,,inactive,inactive,inactive,inactive,inactive,,,inactive,
CC(=O)OCC(CCn1cnc2cnc(N)nc21)COC(C)=O,inactive,inactive,inactive,,inactive,inactive,inactive,inactive,inactive,inactive,inactive,,,inactive,inactive,inactive,inactive,inactive,inactive,inactive
CCCCCCOC(=O)CCCCC(=O)OCCCCCC,inactive,inactive,inactive,,inactive,inactive,inactive,inactive,inactive,inactive,inactive,inactive,inactive,inactive,inactive,inactive,inactive,inactive,inactive,
NS(=O)(=O)c1ccc(C(=O)O)cc1,inactive,inactive,inactive,inactive,inactive,inactive,inactive,inactive,inactive,inactive,inactive,,inactive,,,inactive,,,,inactive
COc1c(N2C[C@@H]3CCCN[C@@H]3C2)c(F)cc2c(=O)c(C(=O)O)cn(C3CC3)c12,inactive,inactive,inactive,inactive,inactive,inactive,,inactive,inactive,inactive,inactive,inactive,inactive,,inactive,inactive,,,,
CCOC(=O)CCC(C)=O,inactive,,inactive,inactive,inactive,inactive,,,inactive,inactive,inactive,inactive,inactive,inactive,inactive,inactive,,,inactive,
C=C(C)CS(=O)(=O)O,inactive,,inactive,inactive,inactive,inactive,inactive,inactive,inactive,inactive,inactive,inactive,inactive,inactive,inactive,inactive,inactive,inactive,,inactive
CC/C=C\CC/C=C/CO,inactive,,inactive,inactive,inactive,,,,inactive,inactive,inactive,inactive,inactive,inactive,inactive,inactive,inactive,inactive,,
CN1CCCC1,inactive,,inactive,inactive,inactive,inactive,inactive,inactive,inactive,inactive,inactive,inactive,inactive,inactive,,inactive,inactive,inactive,,
Cc1c(O)cccc1O,14 µM (active),,inactive,inactive,inactive,inactive,,,inactive,inactive,inactive,inactive,inactive,inactive,,inactive,inactive,inactive,,
C1OCOCO1,inactive,,inactive,inactive,inactive,,inactive,inactive,inactive,inactive,inactive,inactive,inactive,inactive,inactive,inactive,,,,
CO[Si](CCCOCC1CO1)(OC)OC (stereo not drawn),inactive,,inactive,inactive,inactive,inactive,,,inactive,inactive,inactive,,inactive,inactive,inactive,inactive,inactive,inactive,,
CCCCNC(=O)NCCCC,inactive,,inactive,inactive,inactive,inactive,inactive,inactive,inactive,,inactive,inactive,inactive,,inactive,inactive,inactive,inactive,,inactive
CCCCCSCCCCC,inactive,,inactive,inactive,inactive,inactive,inactive,inactive,inactive,inactive,inactive,inactive,inactive,inactive,inactive,inactive,,,,
COc1ccc2c(c1)CCCC2=O,inactive,,inactive,inactive,inactive,inactive,,,inactive,inactive,inactive,inactive,inactive,inactive,inactive,inactive,,,,
C[N+](C)(C)CC(O)CC(=O)[O-] (stereo not drawn),inactive,,inactive,inactive,inactive,,inactive,inactive,inactive,inactive,inactive,inactive,,inactive,inactive,inactive,inactive,inactive,,
O=C1CCCN1C1CCCCC1,inactive,,inactive,inactive,inactive,inactive,inactive,inactive,inactive,inactive,inactive,inactive,inactive,inactive,inactive,inactive,inactive,inactive,,
C=COCC1CCC(CO)CC1 (stereo not drawn),inactive,,inactive,inactive,inactive,inactive,inactive,inactive,inactive,inactive,inactive,inactive,inactive,inactive,inactive,inactive,inactive,inactive,,
CC(C)(c1ccc(O)cc1)c1ccc(O)cc1,38.1 µM (active) and 19.7 µM (active),,inactive,,inactive,,inactive,inactive,inactive,,15.2 µM (active),,,inactive,inactive,inactive,inactive,inactive,,inactive and 27.8 µM (active)
NC(=O)COCCN1CCN(C(c2ccccc2)c2ccc(Cl)cc2)CC1 (stereo not drawn),inactive,,inactive,inactive,inactive,inactive,inactive,inactive,inactive,inactive,inactive,inactive,,inactive,,inactive,inactive,inactive,,inactive
Cc1cccc(C)c1NC(=O)C(C)N (stereo not drawn),inactive,,inactive,inactive,inactive,inactive,inactive,inactive,inactive,,,inactive,,inactive,inactive,inactive,,,,
O=c1cc(-c2ccccc2)oc2ccccc12,15.3 µM (active),,inactive,inactive,inactive,2.73 µM (active) and 4.06 µM (active),,,inactive,,61.1 µM (active),,,inactive,inactive,inactive,inactive,inactive,,inactive and 4.3 µM (active)
